# Where “and” joins values, the source holds several entries; their conditions need not be identical. Equal values may be shown once. Records with an inconclusive call do not appear. A number with no mark means an inactive call. Calls of active or inactive are those of the source. Calls come from the whole dose curve; as a rule, active = well fitted curve in the direction sought with a large enough effect; inconclusive = small, poorly fitted or top-dose-only effect, or another doubt; inactive = no such curve, though single readings can be large; an effect the other way counts as inactive or inconclusive.
# Biological target: Papain (Carica papaya) (UniProt P00784)
# Experiment: Primary qHTS assay for inhibitors of the protease papain (AID 1645873);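 note: papain turnover of Z-FR-AMC read as the AMC fluorescence gain over 10 min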
# Settings: papain Z-FR-AMC cleavage, AMC fluorescence; series mostly up to 49.8 µM; activity change, negative = inhibition: at the top concentration
# % is set by controls: 0 for no effect and ±100 for the full control effect.
# Papain (Carica papaya), sequence (P00784 whole entry, looked up): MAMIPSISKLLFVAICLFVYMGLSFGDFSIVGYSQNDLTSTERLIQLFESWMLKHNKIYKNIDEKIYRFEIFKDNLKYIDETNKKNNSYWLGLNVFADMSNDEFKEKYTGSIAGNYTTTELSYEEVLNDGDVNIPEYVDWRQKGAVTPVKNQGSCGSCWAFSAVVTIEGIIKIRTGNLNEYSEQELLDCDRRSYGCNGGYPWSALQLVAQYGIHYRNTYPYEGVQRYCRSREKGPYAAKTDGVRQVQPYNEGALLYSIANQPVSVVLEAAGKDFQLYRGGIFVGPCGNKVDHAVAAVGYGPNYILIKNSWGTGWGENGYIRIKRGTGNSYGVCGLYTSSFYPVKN
Structure (SMILES),"activity change, negative = inhibition [%]",Potency
O=C1CCCN1CC#CCN1CCCC1,1.71,–
CC(C)Oc1cccnc1N(C)C1CCN(Cc2ccccc2)CC1,-7.65,–
CS(=N)(=O)CC[C@H](N)C(=O)O (some centres undefined),21.7,–
CNCCc1ccc(O)c(O)c1,-4.77,–
Oc1ccc2c3c1O[C@H]1c4[nH]c5c(c4C[C@@]4(O)[C@@H](C2)N(CC2CC2)CC[C@]314)C[C@@]1(O)[C@H]2Cc3ccc(O)c4c3[C@@]1(CCN2CC1CC1)[C@H]5O4,0.09,–
Cn1cnc(CCN)c1,-8.55,–
O=C(O)[C@@H]1CCN1,-2.43,–
COc1cc(C(O)CN)ccc1O (centres undefined),1.53,–
CCCN(CCC)[C@@H]1CCc2ccc(O)cc2C1,-7.11,–
O=C(Cc1ccc(Cl)c(Cl)c1)N1CCCCC1CN1CCCC1 (centres undefined),9.09,–
NC1CC1c1ccccc1 (centres undefined),-9.81,–
NC1CCc2cc(O)c(O)cc2C1 (centres undefined),7.65,–
NCc1cc(=O)[nH]o1,-0.99,–
NC(CCP(=O)(O)O)C(=O)O (centres undefined),-5.31,–
C[C@]12CCC3C(CC[C@H]4C[C@H](O)CC[C@]34C)C1CC[C@@H]2C(=O)CO (some centres undefined),-13.6,–
O=C(O)CC[N+](=O)[O-],-8.37,–
O=C(O)Cc1cnc[nH]1,8.37,–
NC(CP(=O)(O)O)C(=O)O (centres undefined),2.97,–
C[C@@H]1O[C@H](C[N+](C)(C)C)C[C@H]1O,-4.05,–
CC(=O)NCCc1c[nH]c2ccccc12,8.19,–
CC(=O)[C@H]1CCC2C3CC[C@H]4C[C@H](O)CC[C@]4(C)C3CC[C@@]21C (some centres undefined),-4.95,–
NC(=NCCC[C@H](N)C(=O)O)N[N+](=O)[O-],14.1,–
S=C(NC1CCCCC1)N1CCC(c2cnc[nH]2)CC1,-4.95,–
NC(N)=NOCCC(N)C(=O)O (centres undefined),-7.47,–
C[N+]1(C)C2CCC1CC(OC(=O)C(CO)c1ccccc1)C2 (centres undefined),–,inactive
NCCc1c[nH]c2ccccc12,2.61,–
NC(=O)CN1CC(O)CC1=O (centres undefined),11.4,–
c1ccc2sc(C3(N4CCCCC4)CCCCC3)cc2c1,8.19,–
CN1C2CCC1CC(OC(=O)c1cc(Cl)cc(Cl)c1)C2 (centres undefined),-8.73,–

# System: not listed separately
# Experiment: Primary qHTS for inhibitors of nuclear receptor binding SET domain protein 2 (NSD2) in an isogenic RCH-ACV NSD2 p.E1099K mutant (9B) (AID 1645876); note: nearly all actives have a fitted effect of over 70% in size; note: potency is the fitted concentration of half-maximal effect
# Settings: RCH-ACV (leukaemia line) NSD2 E1099K (9B) viability, CellTiter-Glo, 72 h; series mostly up to 44.9 µM; activity change, negative = viability loss: at the top concentration
Structure (SMILES),Potency,"activity change, negative = viability loss"
COC[C@H]1OC(=O)c2coc3c2[C@@]1(C)C1=C(C3=O)[C@@H]2CC[C@H](O)[C@@]2(C)C[C@@H]1OC(C)=O,580 nM (active),–
O=C(O)CCCOc1ccc(Cl)cc1Cl,–,-6.52% [at 91.9 µM]
O=C(Oc1ccc([N+](=O)[O-])cc1)N1CCC(C(O)(c2ccc3c(c2)OCO3)c2ccc3c(c2)OCO3)CC1,inactive,–
COC(C)(C)CCCC(C)C/C=C/C(C)=C/C(=O)OC(C)C (centres undefined),–,-7.1%
Nc1ccc(Cl)cc1,–,8.92% [at 91.9 µM]
C/C=C(/C)C(=O)O[C@H]1C(C)=C2[C@H]([C@@H]1OC(=O)CCCCCCC)[C@@](C)(OC(C)=O)C[C@H](OC(=O)CCC)[C@@]1(O)[C@H]2OC(=O)[C@@]1(C)O,5.8 nM (active) and 16.6 nM (active),–
CC(=O)NCCc1c[nH]c2ccccc12,–,1.17% [at 91.9 µM]
S=C(NC1CCCCC1)N1CCC(c2cnc[nH]2)CC1,–,-8.98%
CC(N[C@H]1C[C@H]1c1ccccc1)c1ccc2c(c1)OCCO2 (some centres undefined),–,-18.6%
N=c1c2c(-c3ccccc3)c(-c3ccccc3)n(Cc3ccccc3)c2ncn1C1CCC(O)CC1 (centres undefined),590 nM (active),–

# — PubChem BioAssay (NCATS)
